# Measured values published in PubChem BioAssay (Tox21).
# Inconclusive results are not listed. Where a call stands in place of a potency, no number is given. Active and inactive are the calls of the source. Calls come from the whole dose curve; as a rule, active = well fitted inhibition curve with a large enough effect in the signal ratio in the repeat runs (not every such curve was filed as active); inconclusive = weak or mixed curves, or effect the other way; inactive = no such curve, though single readings can be large or run the other way; the % refers to the signal ratio.
# Molecular target: Peroxisome proliferator-activated receptor delta (Homo sapiens) (UniProt Q03181)
# Test: qHTS assay to identify small molecule antagonists of the peroxisome proliferator-activated receptor delta (PPARd) signaling pathway (AID 743215);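 note: cells stimulated with agonist L165041 at 300 nM final during compound exposure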
# Settings: HEK293H PPARd-UAS-bla, beta-lactamase FRET ratio, antagonist, 17 h; series mostly up to 62 µM
# Procedure, shortened: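 PPARd-bla HEK293H cells (UAS-bla reporter) preincubated 5 h, then given compound plus 300 nM final L165041 agonist for 17 h at 37 C. Beta-lactamase activity read by LiveBLAzer B/G FRET substrate fluorescence after 2 h at room temperature.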
# Sequence of Peroxisome proliferator-activated receptor delta (Homo sapiens) (Q03181 whole entry, looked up): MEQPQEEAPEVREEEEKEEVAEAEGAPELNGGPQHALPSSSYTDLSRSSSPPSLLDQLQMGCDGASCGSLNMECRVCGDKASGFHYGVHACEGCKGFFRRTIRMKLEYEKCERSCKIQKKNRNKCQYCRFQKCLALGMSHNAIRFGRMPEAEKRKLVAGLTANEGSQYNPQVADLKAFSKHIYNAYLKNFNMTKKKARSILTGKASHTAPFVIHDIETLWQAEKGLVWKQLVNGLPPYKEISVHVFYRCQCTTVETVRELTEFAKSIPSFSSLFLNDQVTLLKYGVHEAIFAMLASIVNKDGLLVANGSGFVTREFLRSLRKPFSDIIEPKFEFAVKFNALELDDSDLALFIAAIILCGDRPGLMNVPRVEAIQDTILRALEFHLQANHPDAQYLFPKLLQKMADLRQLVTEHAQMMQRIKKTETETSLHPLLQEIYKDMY
row,Compound,Potency
1,CN1CCC(=C2c3ccccc3CC(=O)c3sccc32)CC1,inactive
2,O=c1cc(-c2ccccc2)oc2ccccc12,inactive
3,OC(CCN1CCCCC1)(c1ccccc1)C1CC2C=CC1C2 (centres undefined),inactive
4,COCCCOCCCOC,inactive
5,c1ccc([C@H]2CN3CCSC3=N2)cc1,inactive
6,NS(=O)(=O)c1ccccc1Cl,inactive
7,OC1CCCCC1c1ccccc1 (centres undefined),inactive
8,O=[N+]([O-])c1ccc(F)cc1F,inactive
9,C1OCOCO1,inactive
10,NC(CSCC(=O)O)C(=O)O (centres undefined),inactive
11,O=C(O)Cc1ccc(CCNS(=O)(=O)c2ccc(Cl)cc2)cc1,inactive
12,O=C(O)CNC(=O)c1ccc([N+](=O)[O-])cc1,inactive
13,CCCN1CCCC[C@H]1C(=O)Nc1c(C)cccc1C,inactive
14,CCC(=O)OC(C)c1ccccc1 (centres undefined),inactive
15,CC(C)(C)c1nnc(NS(=O)(=O)c2ccccc2)s1,inactive
16,C=CCCCCCCCCC=O,inactive
17,OCCCC1CCCCC1,inactive
18,Nc1c[n+](N2CCOCC2)no1,inactive
19,O=C(O)COc1nn(Cc2ccccc2)c2ccccc12,inactive
20,Cc1ccc(C#N)cc1,inactive
21,N=C(N)c1ccc2cc(OC(=O)c3ccc(N=C(N)N)cc3)ccc2c1,inactive
22,C[N+](C)(C)CCCCCC[N+](C)(C)C,inactive
23,CCCCOCCOCCOCCCC,inactive
24,CCCCCSCCCCC,inactive
